We go through eight compounds from PubChem BioAssay (NCATS).

Records with an inconclusive call do not appear. The source made the active and inactive calls. Unless noted, calls come from the whole dose curve; as a rule, active = well fitted curve in the direction sought with a large enough effect; inconclusive = small, poorly fitted or top-dose-only effect, or another doubt; inactive = no such curve, though single readings can be large; an effect the other way counts as inactive or inconclusive.

A short description of experiment [1]: Cytotoxicity counterscreen for NFkB agonists and antagonists (AID 624476). Note: potency is the fitted concentration of half-maximal effect. The note with it: NFkB reporter cell line viability counterscreen; series mostly up to 46.1 µM. Background: Counterscreens check selectivity or assay interference.
A short description of experiment [2]: qHTS Assay for Identification of Small Molecule Agonists for NFkB Signaling Pathway. (AID 624478).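 Note: compounds tested together with TNF alpha at its EC50 of 10 pM; 0% is about no effect.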 The note with it: NFkB pathway reporter cell assay, agonist mode, cells co-stimulated with 10 pM TNF alpha; series mostly up to 46.1 µM. The essentials:
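Read-out: 460/530 nm emission at 405 nm excitation after 2 h LiveBLAzer loading; ME-180 NFkB-bla reporter cells exposed 5 h at 37 C to compounds with 10 pM TNF alpha final.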

Experiment [3] is described as follows: qHTS Assay for Identification of Small Molecule Antagonists for NFkB Signaling Pathway. (AID 624479; calls by dose curve; note: potency is the fitted concentration of half-maximal effect). The settings on record: NFkB pathway reporter cell assay, antagonist mode; series mostly up to 38.3 µM.
Experiment [4] can be described thus: Cell Proliferation Assay against the TMD8 Cell Line (AID 651645).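 Note: cells exposed to compound for 48 h before reading.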 The settings on record: TMD8 DLBCL cell line proliferation/viability; at 46.1 µM (top of the series). Put shortly:
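Seed log-phase TMD8 cells in RPMI containing 5% FBS, add compounds at once, incubate 48 hours at 37C. Equilibrate to room temperature, add CellTiter-Glo, read luminescence after 15 minutes and express relative to DMSO and bortezomib controls.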

Experiment [5] can be described thus: Cell Proliferation Assay against the HBL1 Cell Line (AID 651646).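 Note: cells exposed to compound for 48 h before reading.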 The note with it: HBL1 DLBCL cells; at 46.1 µM (top of the series). Put shortly: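 HBL1, 500 cells/well, RPMI no phenol red + 5% FBS; cpd pinned, 48 h 37C/5% CO2; CellTiter-Glo, 15 min RT, luminescence. % activity: DMSO = 100%, bortezomib 9.2 uM final = 0%.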
The nature of experiment [6]: Cell Proliferation Assay against the TMD8 Cell Line (Caspase readout at 8 hrs) (AID 651713).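 For caspase activation: 0% = DMSO and 100% = 9.2 µM bortezomib caspase signal.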 Note: potency is the fitted concentration of half-maximal effect. The note with it: TMD8 lymphoma cells, caspase activation luminescence; series mostly up to 46.1 µM. The essentials:
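Apoptosis readout: caspase 3/7 luminescence (Caspase-Glo), 15 min RT. Cells: TMD8, 500/well, RPMI + 5% FBS, no phenol red. Exposure 8 h, 37C. % activity vs DMSO = 0, bortezomib 9.2 uM final = 100.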

Experiment [7] can be described thus: Cell Proliferation Assay against the TMD8 Cell Line (Caspase readout at 16 hrs) (AID 651712).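 For caspase activation: 0% = DMSO and 100% = 9.2 µM bortezomib caspase activation.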 Note: potency is the fitted concentration of half-maximal effect. The note with it: TMD8 lymphoma cells, caspase activation luminescence; series mostly up to 46.1 µM. Put shortly:
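Caspase-Glo luminescence after 16 h compound exposure of TMD8 cells, 37 °C, 5% CO2. Medium: RPMI without phenol red, 5% FBS. Normalisation: DMSO = 0%, bortezomib 9.2 uM final = 100%.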

On to `Cc1ccc(C(=O)Nc2cccc(C(F)(F)F)c2)cc1-c1ccc2nc(NCCN3CCOCC3)ncc2c1`, for which the Potency in experiment [1] was 20.9 µM (active); in experiment [3] it was 4.73 µM (active); in experiment [6], 20.9 µM (active). Besides, in experiment [2], the compound was classed as inactive. The viability (% of control) in experiment [4] amounted to 0.164%. Further, the viability, percent of control in experiment [5] came out at 0.88%.

Take `COc1cc2ncn(-c3cc(OCc4ccccc4C(F)(F)F)c(C(N)=O)s3)c2cc1OC`: the Potency entry in experiment [1], in experiment [3] and in experiment [6] was “inactive” each time. The call in experiment [2] was inactive. Moreover, the viability (% of control) in experiment [4] is 37.6%. In addition, the viability, percent of control in experiment [5] was found to be 41.7%.

Consider `Nc1cc(C(F)(F)F)c(-c2cc(N3CCOCC3)nc(N3CCOCC3)n2)cn1`, for which the Potency was 0.935 µM (active) in experiment [1], 2.09 µM (active) in experiment [7] and 20.9 µM (active) in experiment [6]. In addition, the call in experiment [2] was inactive. The Potency result in experiment [3] was “inactive”. For the same compound, in experiment [4], the viability (% of control) was 3.22%. The viability, percent of control in experiment [5] was 16.8%.

Turning to `Cn1c2cc(S(C)=O)sc2c2cnn(Cc3cccc(N)c3)c(=O)c21` (stereo not given), the Potency result in experiment [1], in experiment [7] and in experiment [6] was “inactive” throughout. The result in experiment [2] was inactive. Besides, in experiment [3], the Potency was 16.8 µM (active). Also, in experiment [5], the viability, percent of control is 93.3%.

In the case of `CC(C)CC(=O)Nc1n[nH]c2c1CN(C(=O)C1CCN(C)CC1)C2(C)C`, the values for the Potency in experiment [1], in experiment [3] and in experiment [6] were 2.35 µM (active), 0.266 µM (active) and 2.35 µM (active), respectively. Also, the outcome in experiment [2] was inactive. In addition, the viability (% of control) in experiment [4] worked out at 4.73%. Further, the viability, percent of control in experiment [5] was 49.6%.

For `COc1ccc2c(c1)CC[C@@H](CN(C)CC(=O)O)[C@H]2c1ccccc1`, the Potency entry in experiment [1], in experiment [3], in experiment [7] and in experiment [6] was “inactive” each time. Further, the compound was called inactive in experiment [2]. Further, the viability (% of control) in experiment [4] came to 118%. Further, the viability, percent of control in experiment [5] is 98.5%.

Turning to `CN1CC[C@@H](c2c(O)cc(O)c3c(=O)cc(-c4ccccc4Cl)oc23)[C@@H](O)C1`, the Potency was 0.132 µM (active) in experiment [1], 0.0149 µM (active) in experiment [3] and 0.0743 µM (active) in experiment [6]. Moreover, the result in experiment [2] was inactive. Also, the viability, percent of control in experiment [5] came out at 41.8%.

As to `CCN1CCN(CC(=O)Nc2ccc(-c3cccc4c(=O)cc(N5CCOCC5)oc34)c3sc4ccccc4c23)CC1`, the Potency in experiment [1] was 5.9 µM (active); in experiment [3], 13.3 µM (active); in experiment [7] it was 0.469 µM (active); in experiment [6], 20.9 µM (active). Further, in experiment [2], the outcome was inactive. Further, the viability (% of control) in experiment [4] was determined as 0.621%. For the same compound, the viability, percent of control in experiment [5] came to 0.638%.
